According to PubChem BioAssay (Tox21):
Inconclusive results are not listed. Where a call stands in place of a potency, no number is given. The source made the active and inactive calls. Unless noted, the call rests on the fitted dose curve; in most records, active means well fitted curve in the direction sought with a large enough effect in the repeat runs; inconclusive means weak or mixed curves; inactive means no such curve, though single readings can be large; an effect the other way counts as inactive or inconclusive.

How the values were obtained:
[1] = qHTS assay to identify small molecule antagonists of the estrogen related receptor (ERR) signaling pathway - cell viability counter screen (AID 1224818); conditions: ERR reporter cell line viability counter screen; series mostly up to 46.1 µM;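 further: viability measured after 17.5 h of compound exposure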
Summary of the method: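 In the same ERR cell assay, compound-treated wells (17.5 h, 37 C) were multiplexed with a fluorogenic viability reagent, CellTiter-Fluor, read after 30 min to flag cytotoxic substances.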

[2] = qHTS assay to identify small molecule antagonists of the estrogen related receptor (ERR) signaling pathway (AID 1224819;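 further: luminescence from an ERR-driven luciferase reporter measured with One-Glo reagent; nearly all actives have a fitted effect of over 50% in size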); conditions: ERR reporter cell line, luciferase inhibition; series mostly up to 46.1 µM
Summary of the method: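 qHTS in ERR cells, 2,000/well, 1536 format. Cpd (DMSO) added after 6 h settle, 18 h 37 C. One-Glo luminescence, 30 min RT.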

[3] = test system: estrogen-related receptor alpha (ERRalpha) with PGC-1alpha coactivator, human; experiment: qHTS assay to identify small molecule antagonists of the estrogen related receptor signaling pathway with the pleiotropic PPARgamma coactivator (PGC) (AID 1224821; calls by dose curve;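 further: lower luminescence signal means antagonism of PGC/ERR signalling; nearly all actives have a fitted effect of over 50% in size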); conditions: ERR/PGC reporter cell line, luciferase, antagonist mode; series mostly up to 46.1 µM
Summary of the method: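 Cells engineered for PGC/ERR signalling (line from NTP) were plated 6 h at 37 C/5% CO2, then exposed to DMSO-dissolved compound for 18 h at 37 C. Luciferase activity was read by One-Glo luminescence after 30 min at room temperature.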

[4] = qHTS assay to identify small molecule antagonists of the estrogen related receptor signaling pathway with the pleiotropic PPARgamma coactivator (PGC) cell viability counter screen (AID 1224822); conditions: ERR/PGC reporter cell line viability counter screen; series mostly up to 46.1 µM
Summary of the method: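 Compounds in DMSO, with positive and negative controls, were applied to PGC/ERR cells (2,000/well) and left 17.5 h at 37 C before CellTiter-Fluor detection.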

[5] = qHTS assay to identify small molecule agonists of the estrogen related receptor signaling pathway with the pleiotropic PPARgamma coactivator (PGC) (AID 1224823); conditions: ERR/PGC reporter cell line, luciferase agonist mode; series mostly up to 46.1 µM; further: potency means the concentration at half of the fitted maximal effect
Summary of the method: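 PGC/ERR reporter cells were seeded, rested 6 h at 37 C/5% CO2, then exposed to compounds in DMSO by pin transfer for 18 h at 37 C. Luciferase activity was read as luminescence after One-Glo reagent and 30 min at room temperature.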

[6] = target: Luciferin 4-monooxygenase (Photinus pyralis) (UniProt P08659); experiment: qHTS assay to identify small molecule inhibitors of firefly luciferase (AID 1224835); further: potency means the concentration at half of the fitted maximal effect; nearly all actives have a fitted effect of over 25% in size; conditions: purified P. pyralis luciferase, luminescence inhibition; series mostly up to 115 µM
Sequence of Luciferin 4-monooxygenase (Photinus pyralis) (P08659 whole entry, looked up): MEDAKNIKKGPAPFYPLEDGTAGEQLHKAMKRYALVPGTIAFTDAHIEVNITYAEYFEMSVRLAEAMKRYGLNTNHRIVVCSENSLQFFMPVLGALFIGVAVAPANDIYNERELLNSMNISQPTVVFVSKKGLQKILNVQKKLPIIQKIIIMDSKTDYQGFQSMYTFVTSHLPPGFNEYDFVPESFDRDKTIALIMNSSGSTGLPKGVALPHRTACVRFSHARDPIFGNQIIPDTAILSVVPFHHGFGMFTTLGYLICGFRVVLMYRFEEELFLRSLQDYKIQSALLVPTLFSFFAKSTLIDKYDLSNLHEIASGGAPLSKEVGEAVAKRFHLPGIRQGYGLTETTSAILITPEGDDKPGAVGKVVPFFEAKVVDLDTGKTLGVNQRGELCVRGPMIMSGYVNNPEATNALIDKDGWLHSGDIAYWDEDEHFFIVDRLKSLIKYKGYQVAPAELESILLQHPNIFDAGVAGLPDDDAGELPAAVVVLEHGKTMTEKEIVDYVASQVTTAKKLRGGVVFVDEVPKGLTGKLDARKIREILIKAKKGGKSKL
Summary of the method: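 Inhibition of purified Photinus luciferase is measured by luminescence. Substrate levels (D-luciferin, ATP) sit at their KM values. Each compound is tested in a concentration series.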

[7] = qHTS assay to identify small molecule agonists of the constitutive androstane receptor (CAR) signaling pathway - cell viability counter screen (AID 1224836); conditions: HepG2-CYP2B6-hCAR viability, CellTiter-Fluor, 23 h, PK11195 added to every well; series mostly up to 92.4 µM; further: nearly all actives have a fitted effect of over 45% in size
Summary of the method: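 Counter screen multiplexed with the CAR reporter readout: HepG2 cells co-transfected with hCAR and the CYP2B6-2.2kb construct receive a 15-concentration compound series and 0.75 uM PK11195 (final), then CellTiter-Fluor fluorescence is read after 23 h.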

[8] = qHTS assay to identify small molecule antagonists of the constitutive androstane receptor (CAR) signaling pathway - cell viability counter screen (AID 1224837); conditions: HepG2-CYP2B6-hCAR viability, CellTiter-Fluor, 23 h, co-treated with 50 nM CITCO; series mostly up to 92.4 µM; further: nearly all actives have a fitted effect of over 45% in size
Summary of the method: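 Using CellTiter-Fluor, viability is scored in HepG2 cells stably carrying hCAR and a 2.2kb CYP2B6 reporter after 23 hr compound exposure across 15 concentrations, with CITCO present at 50 nM.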

[9] = qHTS assay to identify small molecule antagonists of the estrogen related receptor (ERR) signaling pathway from Tox21 library - cell viability counter screen (AID 1224834); conditions: ERR reporter cells viability, CellTiter-Fluor, 17.5 h; series mostly up to 92.4 µM; further: potency means the concentration at half of the fitted maximal effect; nearly all actives have a fitted effect of over 30% in size
Summary of the method: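 CellTiter-Fluor fluorescence measured; ERR cells; 17.5 h compound incubation at 37 C; 30 min reagent step.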

SMILES	Potency [1]	Potency [2]	Potency [3]	Potency [4]	Potency [5]	Potency [6]	Potency [7]	Potency [8]	Potency [9]
CNC(=O)c1cc2c(cn1)[nH]c1ccccc12	inactive	inactive	inactive	inactive	inactive				
CNC(=O)[C@H]1O[C@@H](n2cnc3c(NCc4ccc(N)cc4)ncnc32)[C@H](O)C1O (some centres not stated)	inactive	inactive	inactive	inactive	inactive				
Cc1cccc(C)c1OCC(N)C(C)C (configuration not stated)	inactive	inactive	inactive	inactive	inactive				
CCCCS(=N)(=O)CC[C@H](N)C(=O)O (some centres not stated)	inactive	inactive	inactive	inactive	inactive				
CC1CCN=C(N)S1 (configuration not stated)	inactive	inactive	inactive	inactive	inactive				
CCOC(=O)C(C)Oc1cccc2c(=O)n(CC(=O)Nc3ccc4c(c3)OCCO4)ccc12 (configuration not stated)	inactive	inactive	inactive	inactive					
N#C/C(=C\c1ccc(O)c(O)c1)C(=O)c1ccc(O)c(O)c1	inactive	inactive	inactive	inactive	inactive				
COc1ccc(Br)cc1S(=O)(=O)NC(=O)/C=C/c1ccccc1Cc1ccc2ccccc2c1	inactive	inactive	inactive	inactive	inactive				
NC(=S)c1ccc[n+]([C@@H]2O[C@@H](COP(=O)([O-])OP(=O)(O)OC[C@H]3O[C@@H](n4cnc5c(N)ncnc54)[C@H](OP(=O)(O)O)C3O)C(O)C2O)c1 (some centres not stated)	inactive	inactive	inactive	inactive	18.8 µM (active)				
CCCOC(=O)c1ccc(O)cc1	inactive	inactive	inactive	inactive		89.4 µM (active)	inactive	inactive	
O=C(O)CCC(=O)N1CCCC1C(=O)O (configuration not stated)	inactive	inactive	inactive	inactive	inactive				
O=C(c1ccc2c(c1)OCCO2)N1CCCCC1	inactive	inactive	inactive	inactive	inactive				
CCCC(=O)c1cc(O)c(O)cc1O	inactive	inactive	inactive		inactive	31.7 µM (active)			43.3 µM (active)
CC(=O)O[C@H]1Cc2ccccc2N(C(N)=O)c2ccccc21	inactive	inactive	inactive	inactive	inactive				
C[C@](Cc1ccc(O)c(O)c1)(NN)C(=O)O	inactive	inactive	inactive	inactive	inactive				
C[C@H](NC(=O)/C(C#N)=C/c1ccc(O)c(O)c1)c1ccccc1	inactive	inactive	inactive	inactive	inactive				
CCC(=O)N1CCN(C(=O)c2ccccc2)CC1	inactive	inactive	inactive	inactive	inactive				
Nc1ccc(N2C(=O)c3ccccc3C2=O)c(Cl)c1	inactive	inactive	inactive	inactive	inactive				
COc1cc(/C=C(\C#N)C(=O)c2ccc(O)c(O)c2)cc(I)c1O	inactive	inactive	inactive	inactive	inactive				
CCCn1c(=O)c2[nH]c(C3CCCC3)nc2n(CCC)c1=O	inactive	inactive	inactive	inactive	inactive				
Cn1cnc2c(NCc3ccccc3)nc(NCCO)nc21	inactive	inactive	inactive	inactive	inactive				
CC(=O)SCC[N+](C)(C)C	inactive	inactive	inactive	inactive	inactive				
CN1Cc2sccc2C(c2ccc(O)c(O)c2)C1 (configuration not stated)	inactive	inactive	inactive	inactive	inactive				
COc1cc(C(O)CO)ccc1OS(=O)(=O)O (configuration not stated)	inactive	inactive	inactive	inactive	inactive				
CCN(CC)CCn1c(=O)c(Cc2ccc(OC)cc2)nc2ccccc21	inactive	inactive	inactive	inactive	inactive				
CC(=O)N[C@@H](Cc1c[nH]c2ccccc12)C(=O)OCc1cc(C(F)(F)F)cc(C(F)(F)F)c1	inactive	inactive	inactive	inactive	inactive				
COc1cc(N)c(Cl)cc1C(=O)OCCN1CCCCC1	inactive	inactive	inactive	inactive	inactive				
C#CC(N)CCC(=O)O (configuration not stated)	inactive	inactive	inactive	inactive	inactive				
